# Shown are actives, neighbours in structure and some others; about 10% of the full set was active somewhere.
# G9a block = qHTS Assay for Inhibitors of Histone Lysine Methyltransferase G9a; Histone-lysine N-methyltransferase EHMT2 (Homo sapiens), Q96KQ7; hit rate 8.8% among 350,000; G9a H3K9 monomethylation, AlphaScreen, 2 h; AID 504332, 2011; Potency, µM (highest dose often 102 µM), inactives show at the highest dose activity, negative = inhibition, hits mostly inhibitors; note: potency is the fitted concentration of half-maximal effect; % is set by controls: 0 for no effect and ±100 for the full control effect; nearly all actives have a fitted effect of over 75% in size
#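 Step 1: enzyme (final 20 nM) with compound, 15 min RT. Step 2: substrate peptide 500 nM and SAM 20 uM, 2 h RT. Step 3: anti-H3K9me1 antibody and AlphaScreen beads, 10 min, then plate read.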
# PLK1 PBD block = qHTS for Inhibitors of PLK1-PDB (polo-like kinase 1 - polo-box domain): Primary Screen; hit rate 2.8% among 360,000; Serine/threonine-protein kinase PLK1 (Homo sapiens), P53350; Plk1 PBD binding of FITC phosphopeptide, fluorescence polarization; AID 720504, 2013; Potency, µM, for inactives: max response, negative = inhibition, hits mostly inhibitors; note: potency is the fitted concentration of half-maximal effect; series mostly up to about 57 µM; % is set by controls: 0 for no effect and ±100 for the full control effect; nearly all actives have a fitted effect of over 65% in size
# Target sequence (P53350 whole entry, looked up, the tested form may be a part): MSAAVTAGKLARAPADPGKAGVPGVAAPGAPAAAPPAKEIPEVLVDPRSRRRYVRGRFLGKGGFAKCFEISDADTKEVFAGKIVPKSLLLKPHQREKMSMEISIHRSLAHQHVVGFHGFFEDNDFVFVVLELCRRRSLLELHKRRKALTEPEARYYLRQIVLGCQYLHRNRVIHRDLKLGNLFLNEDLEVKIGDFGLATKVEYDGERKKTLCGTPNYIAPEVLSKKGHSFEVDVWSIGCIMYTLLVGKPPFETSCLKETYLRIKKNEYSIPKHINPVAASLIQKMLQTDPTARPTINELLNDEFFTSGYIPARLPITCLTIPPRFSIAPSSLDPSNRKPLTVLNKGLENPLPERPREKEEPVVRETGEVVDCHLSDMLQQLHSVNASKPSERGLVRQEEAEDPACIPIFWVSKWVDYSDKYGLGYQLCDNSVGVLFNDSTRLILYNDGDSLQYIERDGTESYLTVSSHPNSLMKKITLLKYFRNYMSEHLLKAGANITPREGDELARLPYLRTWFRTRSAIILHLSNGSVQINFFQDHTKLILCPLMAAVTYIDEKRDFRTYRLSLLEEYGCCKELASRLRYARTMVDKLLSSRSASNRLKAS
# Sfp PPTase inh = qHTS Assay for Inhibitors of Bacillus subtilis Sfp phosphopantetheinyl transferase (PPTase); 4'-phosphopantetheinyl transferase ffp (Bacillus subtilis), Q9F4F7; Biochemical Sfp PPTase activity, qHTS; Potency, µM, without a hit: largest response in the series, negative = inhibition, most hits filed as inhibitors; hit rate 3.5% among 310,000; AID 1490, 2009;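 note: the enzyme is Sfp with the accession as filed and its product quenches rhodamine fluorescence; potency is the fitted concentration of half-maximal effect; 0% = enzyme reaction without inhibitor and -100% = no enzyme wells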
#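 With Hepes-Na pH 7.6 buffer containing 10 mM MgCl2, Sfp (15 nM) modified BHQ-2-YbbR (12.5 uM) using rhodamine-CoA (5 uM). Two reads 30 minutes apart at 525/598 nm yielded each well's rate.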
# CCT chaperon mod = High-Throughput Screening for Modulators of Cytosolic Chaperonin Activity; hit rate 0.3% among 360,000; AID 651819, 2012; activity change, % (test concentration not listed), hits read low; purified chaperonin ATPase assay, HTRF ADP detection, 30 min; in the data active = activity change below about -30%; note: % is set by controls: 0 for no effect and ±100 for the full control effect
#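 We incubate TRiC, 40 or 20 nM final, with library compounds at 76 uM and 10 uM ATP for 30 min at 37 °C. ADP formed is detected with Transcreener HTRF reagents after 30 min at room temperature.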
# VDR inh = Inhibitors of the vitamin D receptor (VDR): qHTS; AID 504847, 2011; Potency, µM, for the others: max response, negative = inhibition, most hits filed as inhibitors; hit rate 0.93% among 400,000; Vitamin D3 receptor (Homo sapiens), P11473; VDR-SRC2-3 peptide fluorescence polarization, 2 h; note: potency is the fitted concentration of half-maximal effect; % is set by controls: 0 for no effect and ±100 for the full control effect
#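 After 23 nl compound addition and a short centrifugation, plates sat for 2 hours at ambient temperature; polarization of fluorescence then indicated loss of VDR binding to peptide SRC2-3.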
# MmCpn inh = Inhibitors of TCP-1 ring complex (TRiC) of Methanococcus maripaludis (MmCpn): qHTS; Chaperonin Mm-Cpn (Methanococcus maripaludis); purified Mm-Cpn ATPase, ADP Transcreener TR-FRET; Potency, µM (titrated, usually from 76.9 µM), without a hit: at the highest dose activity, negative = inhibition, most hits filed as inhibitors; hit rate 0.031% among 330,000; AID 504842, 2011; note: potency is the fitted concentration of half-maximal effect; % is set by controls: 0 for no effect and ±100 for the full control effect; nearly all actives have a fitted effect of over 80% in size
#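 ATP (10 uM final) was added to archaeal chaperonin (25 nM final) after 10 min exposure to test compound at 37°C; after 30 min further incubation, ADP was detected by competitive TR-FRET.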
# USP1 UbRho = Inhibitors of USP1/UAF1: Hit Validation in Primary Assay. shares compounds with VDR inh. Ub-Rhodamine cleavage, fluorescence kinetic read. Potency, µM (doses to about 56.8 µM), for the others: top-dose activity change, negative = inhibition, most hits filed as inhibitors. hit rate 50% among 50
# VDR inh confirm = qHTS for Inhibitors of the vitamin D receptor (VDR): Hit Validation in Primary Screen. shares compounds with VDR inh. VDR-coactivator inhibition assay, qHTS confirmation. Potency, µM, usual class: inhibitors. hit rate 89% among 840; note: potency is the fitted concentration of half-maximal effect
# VDR FP fluor = qHTS for Inhibitors of the vitamin D receptor (VDR): Hit Validation using a Fluorescein Assay; shares compounds with VDR inh; VDR-coactivator binding, fluorescein fluorescence polarization; Potency, µM (titrated, usually from 57.1 µM), without a hit: top-dose activity change, negative = inhibition, actives largely listed as inhibitors; hit rate 48% among 840; AID 602200, 2012; note: potency is the fitted concentration of half-maximal effect
# VDR bla reporter = qHTS for Inhibitors of the vitamin D receptor (VDR): Hit Validation using a Beta-Lactamase Assay | shares compounds with VDR inh | VDR beta-lactamase reporter cells, FRET ratio; cells co-treated with VDR agonist LG190178 | Potency, µM (titrated, usually from 46.1 µM), for the others: top-dose activity change, negative = inhibition, actives largely listed as inhibitors | hit rate 23% among 840 | AID 602202, 2012; note: potency is the fitted concentration of half-maximal effect; % is set by controls: 0 for no effect and ±100 for the full control effect
# VDR viability = qHTS for Inhibitors of the vitamin D receptor (VDR): Hit Validation using a Cytotoxicity Assay. shares compounds with VDR inh. cytotoxicity counter-screen, cell viability, qHTS. Potency, µM (doses to about 48.3 µM), for the others: at the top dose activity change, negative = cytotoxicity, actives largely listed as cytotoxic. hit rate 18% among 840. AID 602204, 2012;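 note: potency is the fitted concentration of half-maximal effect; plate controls were DMSO for no effect and high-concentration cycloheximide for full effect; nearly all actives have a fitted effect of over 75% in size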
# The depositor's hits bear a star; ? = inconclusive; . = not tested or not shown; ! = a repeat was not active; [ ] = another dose, or the depositor's remark. Unless noted, calls come from the whole dose curve; as a rule, active = well fitted curve in the direction sought with a large enough effect; inconclusive = small, poorly fitted or top-dose-only effect, or another doubt; inactive = no such curve, though single readings can be large; an effect the other way counts as inactive or inconclusive.
SMILES,G9a block,PLK1 PBD block,Sfp PPTase inh,CCT chaperon mod,VDR inh,MmCpn inh,VDR inh confirm,VDR FP fluor,VDR bla reporter,VDR viability,others
Cc1cccc2cc(C(c3nnnn3C3CCCC3)N3CCOCC3)c(=O)[nH]c12 (stereo not given),-32%,-3%,-1%,2,-8%,-1%,.,.,.,.,
Cc1cccc(CS(=O)(=O)c2ncc(Cl)c(C(=O)NCc3ccccc3)n2)c1,2%[59 µM],?,?,0,16µM*,2%,4.7*,7.9µM*,15µM*,23µM*,
Cc1ccccc1C(=O)Nc1cccc(NC(=O)c2ccc(-c3ccc(Br)cc3)o2)c1,8%[2.33 µM],-10%,?,-2,6%,-3%,.,.,.,.,
Cc1ccc2[nH]c(-c3ccccc3)cc(=O)c2c1,1%,1%,12%,-1,17%,-1%,.,.,.,.,
CCCc1nnc(NC(=O)c2nc(S(=O)(=O)Cc3cccc(C)c3)ncc2Cl)s1,.,-17%,-25%,-1,14µM*,4%,6*,?,12µM*,16µM*,
O=C1ON=C(c2ccccc2)/C1=C/c1ccc(O)cc1,50µM*,1.7µM*,50µM*,-25,35µM*,-1%,11*,?,?,?,
O=C(c1ccc(F)cc1)N1CCN(c2ccc(N3CCOCC3)nn2)CC1,-6%,-11%,14%,-3,-2%,-3%,.,.,.,.,
COc1cc2ccc(=O)oc2cc1O,-45%[12.7 µM],5%,4%,2,6%,-14%,.,.,.,.,
CN(C)c1ccc(-n2cccc2/C=C/[N+](=O)[O-])cc1,22µM*,-26%,?,-2,35µM*,-5%,13*,8.9µM*,?,?,
C=CCn1c(-c2ccncc2)n[nH]c1=S,.,-7%,-23%,-1,4%,-1%,.,.,.,.,
Cc1ccc(SCC(=O)N2c3ccccc3Sc3ccccc32)cc1,26%[12.7 µM],-12%,0%,1,0%,1%,.,.,.,.,
O=[N+]([O-])c1cc(S(=O)(=O)C(F)(F)F)ccc1Sc1nc2ccccc2s1,-6%[0.501 µM],13µM*,-9%,0,35µM*,3%,9.5*,3.5µM*,?,?,
O=C(Nc1nnc(-c2ccccc2Cl)o1)c1ccco1,?,2%,-8%,-1,6%,0%,.,.,.,.,
CC(=O)c1cccc(NC(=O)Cn2cc(C(=O)c3cccc(Cl)c3)c(=O)c3ccc(C)nc32)c1,0%[59 µM],.,.,.,-1%,.,.,.,.,.,
COc1cc(/C=C/C(=O)Nc2nnc(CC(C)(C)C)s2)cc(OC)c1OC,2.2µM*,8.4µM*,45µM*,-3,79µM*,1%,21*,14µM*,26%,11%,
COC(=O)[C@@]1(Cc2ccc(OC)cc2)[C@H]2c3cc(C(=O)N(C)C)n(Cc4cc(F)c(F)c(F)c4)c3C[C@H]2CN1C(=O)c1ccccc1,.,.,14%,.,.,.,.,.,.,.,
C=CCn1c(Sc2ncc([N+](=O)[O-])s2)n[nH]c1=O,11µM*,1.2µM*,10µM*,-14,28µM*,-5%,15*,?,26µM*,?,
Cc1ccc(/C=N/NS(=O)(=O)c2ccc([N+](=O)[O-])cc2)o1,13%[59 µM],-20%,2%,1,-11%,0%,.,.,.,.,
Fc1ccc(-c2csc(N3CCOCC3)n2)cc1,.,-15%,-15%,1,-16%,3%,.,.,.,.,
Cc1cccc(/C=C/C(=O)c2cc(Br)ccc(=O)c2O)c1,?,21µM*,14µM*,3,16µM*,-5%,3.8*,58%,?,?,
COc1ccc(C(=O)N2CCC3(CCCN(c4ccc(-c5ccccc5)cc4)C3)CC2)cc1,-3%[12.7 µM],.,-2%,.,?,.,.,.,.,.,
O=S(=O)(NCc1ccccc1)c1ccc(Cl)cc1,14%,-14%,7%,-2,-6%,0%,.,.,.,.,
Cc1cc(C)nc(S/C=C/C(=O)c2ccccc2F)n1,14µM*,4.7µM*,-29%,0,?,-2%,2*,1.6µM*,16µM*,17µM*,
Cc1ccc(Cl)cc1NC(c1ccc(F)cc1)c1nnc(-c2ccccc2)o1 (stereo not given),33%[59 µM],.,.,.,6%,.,.,.,.,.,
O=C(NNc1cc(Br)c(O)c(Br)c1)c1ccccc1,5µM*,-21%,-56%,2,79µM*,-2%,?,?,-4%,1%,
CS(=O)(=O)c1ccc(C(=O)OCc2nnc(-c3ccc(Cl)cc3)o2)cc1[N+](=O)[O-],?,-25%,-3%,-6,25µM*,1%,5.6*,2.2µM*,15µM*,?,
Cc1ccc(NC(=O)CN2CCOCC2)cc1S(=O)(=O)N1CCCCC1,.,5%,.,-4,-17%,2%,.,.,.,.,
CCOc1ccc(/C=C/[N+](=O)[O-])c2ccccc12,?,3.4µM*,8.9µM*,-4,20µM*,0%,6.7*,?,?,?,
COCCNC(=O)c1cnc2sc(N3CCCCC3)nn2c1=O,6%[59 µM],.,.,.,0%,.,.,.,.,.,
Cc1nnc(Sc2cc(NCCCO)c([N+](=O)[O-])c3nonc23)s1,5.6µM*,5.3µM*,3.2µM*,-1,45µM*,-1%,13*,11µM*,?,?,

# High-throughput results deposited in PubChem BioAssay by National Center for Advancing Translational Sciences (NCATS).
